The values that follow come from PubChem BioAssay AID893 (National Center for Advancing Translational Sciences (NCATS), 2007).

In all, about 75,000 compounds went through this assay and about 5,700 (7.6%) were called active. Roughly 7% stayed inconclusive and do not appear here. Calls follow the shape of the dose curve; as a rule, active = well fitted inhibition curve with a large enough effect; inconclusive = small, poorly fitted or top-dose-only effect; inactive = no such curve, though single readings can be large or run the other way. Shown is part of a subset that was picked to be rich in actives. A call without a number means that no potency is given here.
Potency is read from the fitted curve at half-maximal effect.

This assay has as its target 3-hydroxyacyl-CoA dehydrogenase type-2 (Homo sapiens) (UniProt Q99714). The experiment in a line: qHTS Assay for Inhibitors of HSD17B4, hydroxysteroid (17-beta) dehydrogenase 4. Also: nearly all actives have a fitted effect of over 70% in size. The conditions noted are these: recombinant HSD17B10, NADH fluorescence kinetic; series mostly up to 57.1 µM. An excerpt: Assay Overview: NIH Molecular Libraries Screening Centers Network [MLSCN] NIH Chemical Genomics Center [NCGC] Structural Genomics Consortium [SGC] Grant number: None HADH2: Hydroxyacyl-Coenzyme A dehydrogenase, type II, was supplied by researchers at the Structural Genomics Consortium, Oxford University lab (PI Udo Oppermann). The mitochondrial enzyme 17-hydroxysteroid dehydrogenase type 10 (HSD17-10) previously classified as type II hydroxyacyl-CoA dehydrogenase (HADH2) catalyzes the NAD+ dependent oxidation of a variety of substrates including acyl-CoAs, androgens and neurosteroids as well as bile acids(Shafqat N, Marschall HU, Filling C, et al. Biochemical Journal. 2003;376(Pt 1):49-60). […] The enzyme was produced by E.coli fermentation as His-tagged recombinant for the purpose of X-ray structure determination, and had been mass-spectrometry characterized. Inhibition of HADH2 activity was screened by utilizing beta-hydroxybutyryl coenzyme A as an electron donor and NAD+ as an electron acceptor/cofactor. An increase in the fluorescence intensity due to conversion of NAD+ to NADH was used to measure the enzyme activity.
Assay Protocol: Buffer: 100 mM Tris-HCl pH 9.0, containing 0.01 % Tween-20. Reagents/Controls: Buffer in columns 3 and 4 as negative control (no enzyme). Substrate/cofactor solution: 1 mM NAD+ and 90 uM beta-hydroxybutyryl coenzyme A (Sigma-Aldrich, St. Louis, MO) final concentrations dispensed throughout the plate. Enzyme: 20 nM HADH2 final concentration in columns 1, 2, 5-48. Column 1 is neutral (100% activity). Column 2 contained titration of apomorphine (Sigma-Aldrich, A 4393, PubChem CID 2215, top concentration 500 uM, then 1:2 dilution in duplicate) Assay Steps: Three uL of enzyme were dispensed to 1536-well Greiner black solid bottom plates. Compounds and controls (23 nL) were transferred via Kalypsys PinTool. The plates were incubated for 15 min at room temperature, and then 1 uL of substrate/cofactor solution was added to start the reaction. The plates were immediately transferred to and read every 30 seconds for 4 min on ViewLux High-throughput CCD imager (Perkin-Elmer) using 360 nm excitation and 450 nm emission fluorescence protocol. The fluorescence intensity difference between the last and the first time points was used to compute reaction progress.
A general note: qHTS replaces the single test concentration by a dilution series.
For `CCOC(=O)c1c(-c2ccccc2)oc2ccc(OC(=O)N(C)C)cc12`, the Potency is 31.6 µM (active).
Consider `C[C@@]12CCC3C(CC[C@@H]4CC(O)CC[C@@]34C)C1CCC2O` (some centres undefined), for which the Potency result is “inactive”.
Same read-out and setting: in the case of `CC(C)(C)[C@]1(O)C[C@@H]2OC(=O)C[C@@]23C(=O)O[C@@H]2OC(=O)[C@H](O)[C@]213` it was “inactive”; in that of `CCC(C)C(=O)O[C@@H]1C[C@@]2(C)C(c3ccoc3)OC(=O)CC23OC2(C)O[C@@]14[C@@]1(C)C(CC(=O)OC)C5(C)CC1(O)C(O)(C5OC(=O)C1(C)OC1C)C(OC(C)=O)[C@@]34O2` (some centres undefined), “inactive”.
The same measure, in the same setting: in the case of `CCOC(=O)c1c(N)n(Cc2ccccc2)c2nc3ccccc3nc12` it was 15.8 µM (active); in that of `CC(C)(Cc1c[nH]c2ccc(Cl)cc12)NCCOc1ccccc1OCC1CC1`, “inactive”; in that of `c1csc(CN2CCCC3(CCNCC3)C2)n1`, “inactive”.
For the compound `ClC(Cl)=C(Cl)C(Cl)=C(Cl)Cl`, the Potency result is “inactive”.
Consider `O=C1C2(Cl)C3(Cl)C4(Cl)C(Cl)(Cl)C5(Cl)C3(Cl)C1(Cl)C5(Cl)C24Cl` (centres undefined), for which the Potency entry is “inactive”.
Still for that read-out and setting: next, `COC1CC(OC2CC[C@@]3(C=O)C4CC[C@]5(C)C(C6=CC(=O)OC6)CC[C@@]5(O)C4CC[C@]3(O)C2)OC(C)C1O` (some centres undefined): “inactive”; `c1ccc(CN2CC[C@@]3(CCCNC3)C2)cc1`: “inactive”.
On the same count and under the same terms, in the case of `CC(=O)c1c(O)c(C)c(O)c(Cc2c(O)c3c(c(C(=O)/C=C\c4ccccc4)c2O)OC(C)(C)C=C3)c1O` it was 31.6 µM (active).
Same read-out and setting: in the case of `CCCCN1C2CCC1CC(OC(c1ccc(F)cc1)c1ccc(F)cc1)C2` (centres undefined) it was “inactive”; in that of `CC(C)CC(C)Nc1ccc(Nc2ccccc2)cc1` (centres undefined), “inactive”.
With `CCN(CC)CCOC(=O)c1cc2cc(COC)ccc2o1`, the Potency was 25.1 µM (active).
The same measure, in the same setting: in the case of `N#Cc1c(Cl)c(Cl)c(Cl)c(C#N)c1Cl` it was “inactive”.
On the same count and under the same terms, next, `Clc1ccccc1`: “inactive”; `CN1C2CC3CC1C(O3)C2O` (centres undefined): “inactive”; `CC[C@@](O)(C(=O)O)c1cc2n(c(=O)c1CO)Cc1cc3ccccc3nc1-2`: 3.16 µM (active).
For the compound `Fc1ccc(C(OCCN2CCN(C/C=C\c3ccccc3)CC2)c2ccc(F)cc2)cc1`, the Potency result was “inactive”.
Regarding `C[C@@]12CC[C@H](O)C[C@@H]1CC[C@@H]1[C@@H]2CC[C@@]2(C)[C@@H](C3=CC(=O)OC3)[C@H](O)C[C@]12O`, the activity change, negative = inhibition is 5.61% [at 11.4 µM] (inactive).
Take `c1ccc(CCCCN2CCC(c3ccccc3)CC2)cc1`: the Potency result was “inactive”.
As to `Cc1cccc([C@H](C)c2cnc[nH]2)c1C`, the Potency result was “inactive”.
On to `CNC(C)[C@@H](O)c1ccccc1` (some centres undefined), for which the Potency entry is “inactive”.
Same read-out and setting: in the case of `O=C(c1cc(-c2ccncc2)nc2ccccc12)N1CCC2(CC1)OCCO2` it was “inactive”; in that of `CCN1C[C@@]2(COC)CC[C@H](OC)[C@]34[C@@H]1[C@]1(OCO[C@@]15C[C@@H](OC)C1C[C@H]3[C@H]5[C@@H]1OC)[C@H](O)[C@@H]24`, “inactive”.
Same read-out and setting: in the case of `O=C(c1cc2nc(-c3ccccc3)cc(-c3ccccc3)n2n1)N1CCC2(CC1)OCCO2` it was 31.6 µM (active); in that of `COc1cc2c(cc1OC)[C@@H]1C(=O)c3ccc(O)c(CC=C(C)C)c3OC1CO2` (some centres undefined), “inactive”.
Regarding `N[C@H](Cc1o[nH]c(=O)c1Cl)C(=O)O`, the Potency result is “inactive”.
Consider `NC(=O)c1ccc(OC[C@H](O)CN2CC=C(c3ccc(F)cc3)CC2)cc1`, for which the Potency entry is “inactive”.
Same read-out and setting: in the case of `CC(=O)OC1C2CCC3C1(CC(O)[C@@]1(O)[C@@H](CC(O)C1(C)C)[C@]3(C)O)C[C@@]2(C)O` (some centres undefined) it was “inactive”.
`COc1ccc(C2Oc3c(I)c(OC)cc(OC)c3CC2O)cc1OC` (centres undefined): the Potency entry is “inactive”.
Same read-out and setting: in the case of `Cc1cccc(-n2c(C)nc3cc(C(=O)N4CCC5(CC4)OCCO5)ccc32)c1` it was “inactive”.
Same read-out and setting: in the case of `CC1=CC(=O)C2=C(C)C[C@H](O)[C@H]3[C@H](C)C(=O)O[C@@H]3C12` (some centres undefined) it was “inactive”.
Same read-out and setting: in the case of `C[C@H]1CC[C@@]2(NC1)O[C@@H]1C[C@H]3[C@@H]4CC=C5C[C@@H](O)CC[C@]5(C)[C@@H]4CC[C@]3(C)[C@@H]1[C@@H]2C` it was “inactive”; in that of `c1ccc(N2CC[C@@]3(CCCNC3)C2)nc1`, 31.6 µM (active).
Take `Cc1cccc2c3c(ccc12)C1=C(C(=O)C3=O)C(C)CO1` (centres undefined): the Potency is 20 µM (active).
`N[C@H](C(=O)O)c1cc(=O)[nH]o1`: the Potency entry was “inactive”.
On to `C=CCSSCC=C`, for which the Potency result is “inactive”.
Same read-out and setting: next, `O=C(NCC(c1cccnc1)N1CCN(c2ccccc2)CC1)Oc1ccccc1` (centres undefined): “inactive”; `CC[C@@H]1CN2CC[C@@H]1C[C@H]2[C@H](O)c1ccnc2ccc(OC)cc12`: 25.1 µM (active).
Consider `N#CCCCl`, for which the Potency entry is “inactive”.
The same measure, in the same setting: next, `CCNC[C@H](O)c1cccc(O)c1`: “inactive”.
Consider `CCN1C[C@]2(COC)C(O)C[C@H](OC)[C@@]34C5C[C@]6(O)C(OC)C(O)[C@](OC(C)=O)(C5C6OC(=O)c5ccccc5)C(C(OC)C23)C14` (some centres undefined), for which the Potency result is “inactive”.
In the case of `CC(C)(C)C(O)(CCc1ccc(Cl)cc1)Cn1cncn1` (centres undefined), the Potency entry is “inactive”.
In the case of `CN(C)C1C(=O)C(C(N)=O)=C(O)[C@@]2(O)C(=O)C3=C(O)c4c(O)cccc4[C@@](C)(O)C3C[C@@H]12` (some centres undefined), the Potency result is “inactive”.
The same measure, in the same setting: next, `CN1[C@@H]2CC[C@H]1CC(NC(=O)c1nn(C)c3ccccc13)C2` (some centres undefined): 20 µM (active).
As for `CS(=N)(=O)CC[C@H](N)P(=O)(O)O` (some centres undefined), the activity change, negative = inhibition is -1.1% [at 11.4 µM] (inactive).
`Cc1ccc(S(=O)(=O)O[C@H]2CN3CCC2CC3)cc1`: the activity change, negative = inhibition is 7.71% [at 11.4 µM] (inactive).
Consider `COc1cc(C[C@H](C)N)c(OC)cc1I`, for which the Potency result was “inactive”.
The same measure, in the same setting: in the case of `NCC[Se][Se]CCN` it was 0.794 µM (active); in that of `CC(C)(c1ccc(OC[C@@H]2CO2)cc1)c1ccc(OC[C@H]2CO2)cc1`, “inactive”; in that of `CCCCC#N`, “inactive”.
As for `C[C@H](CCC(=O)O)[C@H]1CC[C@@H]2[C@H]3CC[C@H]4C[C@H](O)CC[C@@]4(C)[C@@H]3CC[C@@]21C`, the activity change, negative = inhibition was -3.04% [at 11.4 µM] (inactive).
